# Source: PubChem
# HCMV antiviral = blocks human cytomegalovirus replication; HFF cells, HCMV-luciferase reporter, 72 h; hits give low values; AID 1259415; 410,000 compounds, 4.5% hits; activity change, negative = inhibition, % at 57.5 µM; in the data active = activity change below about -60%; inconclusive = no clear call, values can overlap the other calls; inactive = above about -39%
#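 Human foreskin fibroblasts infected with luciferase-reporter HCMV at MOI 1 PFU/cell, compounds at two doses. Luciferase measured 72 h post infection; normalized to buffer-only basal and Salinomycin (10uM) controls.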
# FMDV inh = antivirals against foot and mouth disease virus. Potency, µM (doses to about 57.9 µM), for the others: at the highest dose activity change, negative = inhibition, hits mostly inhibitors. FMDV antiviral cell-based qHTS. 410,000 compounds, 1.2% hits. AID 1159524; calls by dose curve; tested in HEK293T cells; also: read-out not given here; potency is read from the fitted curve at half-maximal effect; nearly all actives have a fitted effect of over 45% in size
# HCV inh = inhibitors of hepatitis C virus infection; Huh7.5.1 HCVcc-Cre infection, luciferase reporter, 44 h; Potency, µM (titrated, usually from 41.8 µM), inactives show top-dose activity change, negative = inhibition, most hits filed as inhibitors; 340,000 compounds, 3.4% hits; AID 651820; active = well fitted inhibition curve with a large enough effect; inconclusive = small, poorly fitted or top-dose-only effect, or another doubt; inactive = no such curve, though single readings can be large or run the other way; also: potency is read from the fitted curve at half-maximal effect
#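 After 44 h co-culture of compound, cells and HCVcc-Cre (~0.5 moi), substrate is added for 15 min at room temperature and luciferase measured over 15 sec. Cells were seeded at 1,000/well and pre-cultured 4 h.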
# LASV entry inh = blocks Lassa virus binding to or entry into cells; Lassa virus pseudotype entry inhibition, cell reporter; Potency, µM (highest dose often 37.9 µM), inactives show at the top dose activity change, negative = inhibition, actives largely listed as inhibitors; 300,000 compounds, 1.2% hits; calls by dose curve; tested in HEK293 cells; also: potency is read from the fitted curve at half-maximal effect; nearly all actives have a fitted effect of over 50% in size
# MARV entry inh = Marburg virus entry inhibition; Potency, µM (titrated, usually from 37.8 µM), inactives show at the top dose activity change, negative = inhibition, actives largely listed as inhibitors; AID 540276; 300,000 compounds, 1.8% hits; Marburg virus pseudotyped entry inhibition, cell reporter; calls by dose curve; tested in HEK293 cells; also: potency is read from the fitted curve at half-maximal effect
# Numbers without * were called inactive; ? = inconclusive; · = not tested or not shown; ! = a repeat was not active; [ ] = remark or other dose. Compounds with a hit are over-represented: about 7.9% of the library has one in this group of screens. % is scaled to controls: 0 for no effect and ±100 for the full control effect.
SMILES,HCMV antiviral,FMDV inh,HCV inh,LASV entry inh,MARV entry inh
CC(C)n1ncc2c(C(=O)Nc3cccc(S(=O)(=O)N(C)C)c3)cc(C3CC3)nc21,-1.5,?,?,?,?
COc1ccc(N2CCN(c3ncnc4c3cnn4-c3ccc(C)c(Cl)c3)CC2)cc1,-38.6,-1.1%,·,19.8%[46.1 µM],·
COc1ccc(CNC(=O)C2CCN(c3nnc(C)c4c(C)n(-c5ccc(C)cc5)nc34)CC2)cc1,-107.0*,-22.1%,·,-3.3%[46.1 µM],·
Cc1nc2c(-c3ccccc3)c(C)nn2c(C)c1CCC(=O)NCc1ccco1,-97.6*,-26.1%,5.0%,·,3.1%
CCOC(=O)[C@]12CCCC=C1N(Cc1cccc3ccccc13)C(=O)[C@H](CC(=O)NCc1ccc(OC)c(OC)c1)C2,-76.0*,?,·,·,·
COC(=O)c1[nH]c2ccc(Br)cc2c1NC(=O)CN1CCN(C2CCCCC2)CC1,12.9,31.6µM*,11.2µM*,?,6.51µM*
O=C(Nc1ccccc1C(=O)N1CCCCCC1)c1ccc(F)cc1,-101.7*,-0.2%,11.4%,·,·
Cc1ccc(C(=O)COC(=O)c2cc(-c3ccc(Cl)cc3)nc3ccccc23)cc1,6.9,-24.1%,·,12.8%[46.1 µM],·
Cc1ccc(NC(=O)c2c(C)oc3ccc(O)c(CN(C)Cc4ccccc4)c23)c(C)c1,-66.8*,-23.4%,·,?,?
Cc1ccccc1CSCc1nc2ccccc2[nH]1,-3.2,4.5%,?,?,?
O=C(N/N=C/c1cccc2ccccc12)C(=O)N1CCCC1,-71.2*,31.1%,-22.2%,-22.2%[46.1 µM],-9.3%[46.1 µM]
CCN1CCN(c2cc(C(C)(C)C)nc3c(-c4ccccc4)c(C)nn23)CC1,-74.9*,-7.9%,3.98µM*,?,?
C[C@H]1[C@@H](NC(=O)Nc2cc(Cl)cc(Cl)c2)CC[C@@]23CCCN2C(=O)CCC[C@@H]13,3.9,·,·,·,·
COc1ccc(-n2nc3c(N4CCCC(C(=O)NCc5ccc(C)cc5)C4)nnc(C)c3c2C)cc1 (stereo unspecified),-72.2*,-3.3%,·,?,·
S=C1NC[C@H](Cc2cccc3ccccc23)N1CC1CCCCC1,-23.8,0.0%,2.82µM*,·,·
CCOc1cc(CNC(CC)CO)ccc1OCC(=O)Nc1cccc(C(F)(F)F)c1 (stereo unspecified),-36.7,-23.6%,1.12µM*,·,·
c1ccc(C2=NNC(=NC3CC3)SC2)cc1,0.5,·,1.1%,8.2µM*,?
CN(CC(=O)Nc1cccc(S(=O)(=O)N2CCCC2)c1)CC(=O)Nc1ccc(Cl)c(C(F)(F)F)c1,-64.4*,-22.0%,17.8µM*,?,?
Cc1cc(OCC(=O)N2CCOCC2)c(C(C)C)cc1Cl,-26.3,-19.5%,7.4%,-3.1%,1.1%
CC(Oc1ccc(Br)cc1)C(=O)N(Cc1nc(-c2ccccc2)no1)C(C)C (stereo unspecified),-70.4*,?,·,-16.2%[46.1 µM],?
CCCC(=O)Nc1ccc(Sc2ccc([N+](=O)[O-])cc2)cc1,-75.1*,?,?,10µM*,20µM*
CCOC(=O)COc1ccc(CC)cc1C(=O)c1ccn2nc(-c3ccccc3)cc2n1,19.8,-22.4%,·,13.5%[46.1 µM],?
CCOc1ccc(/C=N/NC(=O)c2cc3c(OC)cc(OC)c(OC)c3[nH]2)cc1,-2.6,-16.6%,11.2µM*,·,·
C[C@@H]1CC[C@H]2C(=O)N(Cc3cccc([N+](=O)[O-])c3)C[C@@H](O)CN2[C@@H]1c1cccc(Br)c1,·,·,·,-5.5%[14.3 µM],?
N#Cc1ccc(OCC(=O)N2CCN(S(=O)(=O)c3ccc(Cl)s3)CC2)cc1,-60.7*,?,?,·,·
SMILES,HCMV antiviral,FMDV inh,HCV inh,LASV entry inh,MARV entry inh
Cc1ccc(CC(=O)Nc2ccc3c(c2)N(C)C(=O)c2ccccc2S3)cc1,?,-17.3%,·,?,·
O=C(OCCC12CC3CC(CC(C3)C1)C2)c1ccc(NCc2cc(O)ccc2O)cc1,-77.1*,?,2.24µM*,1.26µM*,1.78µM*
O=c1[nH]c2ccccc2n1CCCN1CCC(n2c(=O)[nH]c3cc(Cl)ccc32)CC1,-78.5*,?,?,?,11.2µM*!
Cc1ccc(S(=O)(=O)N[C@@H](CCCCN)C(=O)CCl)cc1,17.5,-20.7%,?,-33.5%,12.6µM*!
Cc1cccc(C)c1NC(=O)c1c(O)c2ccccc2[nH]c1=O,1.2,13.0%,?,·,·
CCN1C(=O)C(CC(=O)Nc2ccc(OC)cc2)N(CCCN2CCN(c3ccc(OC)cc3)CC2)C1=S (stereo unspecified),-7.1,-19.9%,11.2µM*,?,?
CCNC(=S)N/N=C/c1ccco1,-0.5,8.4%,-0.1%,17.7%,16.3%
CCCCCc1c(-c2ccc(OC)cc2)ncn1CCc1ccccc1OC,-94.4*,22.4µM*,·,·,·
COc1ccc2[nH]c(C(=O)N/N=C/c3ccccc3OC)cc2c1,-3.0,-5.1%,-10.3%,·,·
O=C(CCn1c(=O)c2sccc2n(CC(=O)Nc2ccccc2)c1=O)NCc1ccccc1Cl,-28.4,-10.1%,·,5.6%[46.1 µM],7.9%[46.1 µM]
COc1cccc(/C=N/NC(=S)Nc2cccc(C(=O)O)c2)c1O,51.6,?,12.4%,5.8µM*,5.8µM*
CCc1sc(C(C2C(=O)CC(C)(C)CC2=O)C2C(=O)CC(C)(C)CC2=O)cc1[N+](=O)[O-],107.0,7.94µM*,25.8%,1.4%,?
O=C(NCCCO)/C(=C/c1ccc(-c2cccc([N+](=O)[O-])c2)o1)NC(=O)c1ccccc1,-25.4,-22.9%,-19.8%,1.2%,?
C=Cc1c(C)/c2[n-]/c1=C\c1[n-]c(c(CC)c1C)/C=c1\[n-]c3c(c1C)C(=O)C(C(=O)[O-])C=3c1[n-]c(c(C)c1CCC(=O)[O-])\C=2.[Cu].[Na+].[Na+] (stereo unspecified),·,·,·,?,31.5µM*
COc1ccc2c(c1)c1c(c(=O)n(-c3ccc(F)c(Cl)c3)c(=O)n1CC(=O)N1CCCC1)n2C,11.1,-2.9%,·,6.1%[46.1 µM],·
Oc1ccccc1C=NNc1nc2ccccc2s1,86.9,13.5%,?,?,?
CC(c1ccccc1)N1C(=O)/C(=C/c2ccncc2)SC1=S (stereo unspecified),-2.3,31.6µM*,?,·,·
CC(Oc1ccc2c(c1)c1ccnc3c4ccccc4c(=O)n2c13)C(=O)NCCN1CCOCC1 (stereo unspecified),-89.5*,-24.8%,11.2µM*,·,·
COc1cc(CCCN2C(=O)C(=O)NC[C@@H]2Cc2ccc(O)cc2)cc(OC)c1OC,26.8,-2.0%,11.1%,·,·
COc1cc2nc(CN(CCO)C3CS(=O)(=O)CC3O)nc(N3CCCCC3)c2cc1OC (stereo unspecified),·,-3.0%,·,·,·
O=C(N1CCN(c2cccc(Cl)c2)CC1)C1(c2cccs2)CCOCC1,?,35.5µM*,?,?,?
Cc1ccc(CN2C3=NCCCN3c3ccccc32)cc1,-2.1,-16.0%,?,-0.8%,?
